Values joined by “and” are separate entries in the source; they are usually repeats but may differ in a detail not shown here. Identical values can stand only once. Records with an inconclusive call do not appear. A number with no mark means an inactive call. Active and inactive are the calls of the source. Calls follow the shape of the dose curve; as a rule, active = well fitted inhibition curve with a large enough effect; inconclusive = small, poorly fitted or top-dose-only effect; inactive = no such curve, though single readings can be large or run the other way.
Target: Cytochrome P450 2C19 (Homo sapiens) (UniProt P33261)
Test: qHTS Assay for Inhibitors and Substrates of Cytochrome P450 2C19 (AID 899); also: nearly all actives have a fitted effect of over 60% in size
Details: recombinant CYP2C19, luciferin-H EGE luminescence; series mostly up to 57.1 µM; activity, negative = inhibition: at the top concentration
Protocol: NIH Molecular Libraries Screening Centers Network [MLSCN]
NIH Chemical Genomics Center [NCGC]
The P450 gene superfamily is involved in the metabolism and clearance of xenobiotics. This assay used human CYP2C19 to measure the hydroxylation of ethylene glycol ester of 6' deoxyluciferin (Luciferin-H EGE; […]) to luciferin. The luciferin is then measured by luminescence after the addition of a luciferase detection reagent. Luciferin-H EGE concentration in the assay was equal to its KM for CYP2C19. Inhibitors and some substrates limit the production of luciferin, and decrease measured luminescence.
NCGC Assay Protocol Summary:
Two uL of enzyme and substrate mix (final concentrations: 5nM CYP2C19, 10uM Luciferin-H EGE, 50mM KPO4) were dispensed into a white, solid bottom 1536-well microtiter plate. 23nL of compound was transferred by a pin tool. The plate was incubated at 37C for 10 min. Two uL of an NADPH regeneration solution (Promega supplied reagent) was dispensed and the reaction was allowed to continue for 60 min at 37C. Then the reaction was stopped by reconstituted luciferin detection buffer. After another 20 min of incubation the plate was read on the ViewLux (Perkin Elmer) at 60 sec exposure and 2x2 binning. This protocol was carried out with Promega-Glo reagents and further information can be found at http://www.promega.com/tbs/tb325/tb325.pdf. Data were normalized to the to AC100 inhibition (57uM ketoconazole).
Keywords: P450, CYP2C19, Luciferase, MLSMR, MLSCN, NIH Roadmap, qHTS, NCGC
% is scaled to controls: 0 for no effect and ±100 for the full control effect; potency is read from the fitted curve at half-maximal effect.

Cytochrome P450 2C19 (Homo sapiens), sequence (P33261 whole entry, looked up): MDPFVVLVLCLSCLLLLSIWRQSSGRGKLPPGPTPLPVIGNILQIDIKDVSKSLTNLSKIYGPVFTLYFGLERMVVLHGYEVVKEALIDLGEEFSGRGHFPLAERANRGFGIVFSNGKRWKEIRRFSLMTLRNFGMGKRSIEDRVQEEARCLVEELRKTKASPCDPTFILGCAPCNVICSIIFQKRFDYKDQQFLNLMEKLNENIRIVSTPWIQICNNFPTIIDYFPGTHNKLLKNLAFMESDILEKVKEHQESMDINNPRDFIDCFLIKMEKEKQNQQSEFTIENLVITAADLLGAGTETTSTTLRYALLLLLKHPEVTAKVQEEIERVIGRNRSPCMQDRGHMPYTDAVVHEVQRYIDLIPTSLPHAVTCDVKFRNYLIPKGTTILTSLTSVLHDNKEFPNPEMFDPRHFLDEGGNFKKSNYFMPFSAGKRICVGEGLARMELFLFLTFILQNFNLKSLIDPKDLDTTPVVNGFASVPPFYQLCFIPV

Row | Compound | activity, negative = inhibition | Potency | outcome
1 | C[C@@]1(O)CCOC(=O)C1 | 45.1% [at 25.6 µM] | – | –
2 | COc1cccc(-c2nc(NCCc3c[nH]c4ccc(OC)cc34)c3ccccc3n2)c1 | – | 1.58 µM (active) | –
3 | C[C@H](NCCC(c1ccccc1)c1ccccc1)c1ccccc1 | – | 5.01 µM (active) | –
4 | Nc1ncnc2c1ncn2[C@@H]1O[C@H](COP(=O)(O)O)[C@@H](O)[C@@H]1O | -15.3% [at 25.6 µM] | – | –
5 | COc1cc(N)c(Cl)cc1C(=O)N[C@H]1CCN(CCCOc2ccc(F)cc2)C[C@H]1OC | – | – | inactive
6 | C#C[C@@]1(O)CC[C@@H]2[C@@H]3CCC4=CC(=O)CC[C@@H]4[C@H]3CC[C@]21C | – | 5.01 µM (active) | –
7 | O=c1cc(-c2cccc(O)c2)oc2cc(O)ccc12 | -30% | – | –
8 | COc1ccc([C@@H]2CC(=O)c3c(O)cc(O)cc3O2)cc1O | – | 5.01 µM (active) and 7.94 µM (active) | –
9 | CN1[C@H](CC(=O)c2ccccc2)CCC[C@H]1C[C@@H](O)c1ccccc1 | -15.1% | – | –
10 | NCCC(=O)N[C@@H](Cc1cnc[nH]1)C(=O)O | 143% | – | –
11 | CN(C)CCO[C@@H](c1ccc(Cl)cc1)c1ccccn1 | 73.5% [at 25.6 µM] | – | –
12 | CN(C/C=C\c1ccccc1)Cc1cccc2ccccc12 | – | 0.501 µM (active) | –
13 | CCOC(=O)[C@H](CCc1ccccc1)N[C@@H](C)C(=O)N1[C@H](C(=O)O)C[C@H]2CCC[C@@H]21 | – | – | inactive
14 | Clc1ccc([C@H](Cn2ccnc2)OCc2csc3c(Cl)cccc23)c(Cl)c1 | – | 0.251 µM (active) | –
15 | Cc1onc(-c2c(Cl)cccc2Cl)c1C(=O)N[C@H]1C(=O)N2[C@H]1SC(C)(C)[C@H]2C(=O)O | 11.5% [at 25.6 µM] | – | –
16 | C[C@@H](C(=O)O)c1ccc(C(=O)c2ccccc2)s1 | – | 3.98 µM (active) | –
17 | CC(=O)N[C@H](CS)C(=O)O | -15.1% | – | –

Row | Compound | activity, negative = inhibition | Potency | outcome
18 | Cc1cc2ccc(=O)oc2cc1OC[C@@H](O)C(C)(C)O | 26.4% | – | –
19 | NC(=O)c1ccc[n+]([C@@H]2O[C@H](COP(=O)([O-])OP(=O)(O)OC[C@H]3O[C@@H](n4cnc5c(N)ncnc54)[C@@H](O)[C@@H]3O)[C@@H](O)[C@@H]2O)c1 | 11.7% [at 25.6 µM] | – | –
20 | O=C(O)[C@@H]1[C@@H]2C[C@H]3c4[nH]c5ccccc5c4CCN3C[C@@H]2CC[C@@H]1O | -25.9% | – | –
21 | C[N+]1(C)C[C@@H](O)C[C@@H]1C(=O)[O-] | 85.2% [at 25.6 µM] | – | –
22 | C[C@H]1CC[C@@H]2[C@@H](C)[C@H]3[C@H](C[C@H]4[C@@H]5CC=C6C[C@@H](O[C@]7(O[C@H]8O[C@@H](C)[C@@H](O)[C@@H](O)[C@@H]8O)C[C@@H](O[C@@H]8O[C@H](CO)[C@@H](O)[C@H](O)[C@@H]8O)[C@@H](O)[C@H](CO)O7)CC[C@]6(C)[C@H]5CC[C@@]34C)N2C1 | -28.4% [at 25.6 µM] | – | –
23 | CC(=O)CC(=O)[C@@]1(O)CC[C@@H]2[C@@H]3C=C(C)C4=CC(=O)CC[C@@H]4[C@H]3CC[C@]21C | – | 5.01 µM (active) | –
24 | CCOC(=O)C1=C(C)NC(C)=C(C(=O)OC)[C@@H]1c1cccc([N+](=O)[O-])c1 | – | 0.126 µM (active) | –
25 | Clc1ccc(CC[C@H](Cn2ccnc2)Sc2c(Cl)cccc2Cl)cc1 | – | 0.0025 µM (active) | –
26 | CS(=O)(=O)Nc1cccc(-c2nc(Nc3ccc(F)cc3)c3ccccc3n2)c1 | – | 7.94 µM (active) | –
27 | C/C(=C\CNc1ncnc2nc[nH]c12)CO | -7.2% | – | –
28 | C#C[C@@]1(O)CC[C@@H]2[C@@H]3CCC4=C(CCC(=O)C4)[C@H]3CC[C@]21C | – | 0.0631 µM (active) | –
29 | FC(F)(F)c1ccccc1-c1ccc2ncnc(NC3CCNCC3)c2c1 | – | 3.98 µM (active) | –
30 | C[C@@]12C=CC(=O)C=C1CC[C@@H]1[C@@H]2[C@H](O)C[C@]2(C)[C@@H]1CC[C@]2(O)C(=O)CO | 67.3% [at 25.6 µM] | – | –
31 | CC=C(/C(=C/C)c1ccc(O)cc1)c1ccc(O)cc1 | – | 3.16 µM (active) | –
32 | C#C[C@]1(O)CC[C@@H]2[C@H]3CCC4=CCCC[C@@H]4[C@@H]3CC[C@@]21C | – | 3.98 µM (active) | –
33 | CC/C=C\C[C@H]1C(=O)CC[C@@H]1CC(=O)O | -39.4% | – | –
